Here are results for 20 molecules from PubChem BioAssay (NCATS).

SMILES strings stand for the structures. Several values for one entry are separate records, joined by “and”; a condition that tells them apart may be missing. Identical values can stand only once. Records with an inconclusive call do not appear. Activity calls are given as the source filed them. Calls come from the whole dose curve.

Sequence of Bile acid receptor (Homo sapiens) (Q96RI1 whole entry, looked up): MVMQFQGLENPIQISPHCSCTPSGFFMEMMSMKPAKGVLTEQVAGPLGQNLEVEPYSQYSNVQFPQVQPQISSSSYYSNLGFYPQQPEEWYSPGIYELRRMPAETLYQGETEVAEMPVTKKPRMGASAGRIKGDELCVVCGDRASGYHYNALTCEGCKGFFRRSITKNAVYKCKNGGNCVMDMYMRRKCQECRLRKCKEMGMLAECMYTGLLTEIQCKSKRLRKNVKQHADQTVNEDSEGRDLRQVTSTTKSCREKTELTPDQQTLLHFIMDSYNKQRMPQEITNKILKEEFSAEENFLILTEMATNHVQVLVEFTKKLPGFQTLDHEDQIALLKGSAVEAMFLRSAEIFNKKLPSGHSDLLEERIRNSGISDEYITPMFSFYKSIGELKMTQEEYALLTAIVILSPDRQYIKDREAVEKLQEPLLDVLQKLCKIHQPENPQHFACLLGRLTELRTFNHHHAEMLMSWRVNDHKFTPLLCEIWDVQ

This test addresses Bile acid receptor (Homo sapiens) (UniProt Q96RI1). Description: qHTS assay for small molecule agonists of farnesoid X receptor signaling (AID 588527).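 Note: series mostly up to about 77 µM; 0% = vehicle basal and 100% = reference agonist.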 Conditions: HEK293T FXR-UAS-bla, beta-lactamase ratio, 16 h; hits give high values. An excerpt:
NIH Chemical Genomics Center [NCGC] U.S. Environmental Protection Agency [EPA] National Institutes of Environmental Health Sciences [NIEHS] National Toxicology Program [NTP] NCGC Assay Overview The farnesoid-X-receptor (FXR), a nuclear hormone receptor is highly expressed in liver, intestine, kidney and adrenal cortex. Natural ligands of FXR are the bile acids (Cholic acid, Chenodeoxy cholic acid etc). It is an important regulator of diverse metabolic pathways, including the bile acid homeostasis, lipid and glucose metabolisms. FXR regulates the expression of target genes by binding either as a monomer or as a heterodimer with RXR (retinoid X receptor). As FXR regulates a large number of target genes involved in bile acid, lipoprotein and glucose metabolisms, it is a potential pharmacological target for bile acid and lipid disorders. Thus screening environmental chemicals on FXR signaling can be used for the studies focused on metabolic syndrome, hepatic and intestinal toxicity etc.
NCGC Assay Protocol Summary Using a beta-lactamase reporter-gene under control of Farnesoid X receptor (FXR) response element, a cell-based assay [GeneBLAzer FXR-UAS-bla assay developed by Invitrogen] was used to measure FXR ligands signaling. GeneBLAzer FXR-UAS-bla HEK293T cells were used with assay medium containing 10% dialyzed FBS. The assay was performed in clear bottom black Greiner 1536-well plates. Chenodeoxycholic acid and Guggulsterone were used in the screen as agonist and antagonist positive controls respectively. Library compounds were measured for their ability to stimulate the reporter gene activity. Compounds were screened in a titration series in 1536-well format. […] Data was normalized relative to Chenodeoxycholic acid control (100 uM, 100%), and DMSO only wells (basal, 0%). Concentration-response titration points for each compound were fitted to the Hill equation yielding concentrations of half-maximal stimulation (EC50) and maximal response (efficacy) values. qHTS protocol for FXR beta-lactamase assay in agonist mode [Step] [Parameter] [Value] [Description] 1. Reagent; 6 uL; 5000 cells/well 2. Incubation; 37 C for 5-7 hrs 3. Compounds; 23 nL; 0.59 nM to 92 uM 4. Controls (Chenodeoxycholic acid); 23 nL, - One column with dose response, start 200 uM, 1:2 dilutions in duplicates - Final concentrations of 100 uM and 60 uM in two columns 5. Incubation; 37 C for 16 hrs 6. Detection reagent; 1 uL of CCF4-dye 7. Incubation; RT for 2 hrs 8. Detection; Fluorescence; Envision plate reader
In the case of `CCCCCCCCOC(=O)c1ccccc1C(=O)OCCCCCCCC`, the activation is 1.69% (inactive).
On to `ClC1C(Cl)C(Cl)C(Cl)C(Cl)C1Cl` (stereo not given), for which the activation was 1.57% (inactive) [middle of 4 runs].
For `C=CCN=C=S`, the activation is -2.58% (inactive).
With `O=C1CCO1`, the activation was 0.979% (inactive).
The result for `C[C@H]1CC[C@@H]2[C@@H](C)[C@H]3[C@H](C[C@H]4[C@@H]5CC=C6CC(O[C@@H]7O[C@H](CO)[C@H](O)[C@H](O[C@@H]8O[C@H](CO)[C@@H](O)[C@H](O)[C@H]8O)[C@H]7O[C@H]7O[C@@H](C)[C@H](O)[C@@H](O)[C@H]7O)CC[C@]6(C)[C@H]5CC[C@]34C)N2C1` (stereo not given in full) reads 11.7% (inactive); that for `ClC(Cl)(Cl)Cl`, -1.25% (inactive) and -2.57% (inactive).
For `Clc1ccccc1Cl`, the activation is -2.33% (inactive).
The value for `[O]=[Cr](=[O])([OH])[O][Cr](=[O])(=[O])[OH]` was 9.26% (inactive) and 4.19% (inactive); that for `O=C(O)c1cc[c]([Hg][Cl])cc1` was 1.46% (inactive).
Consider `CC(C)Nc1ccc(Nc2ccccc2)cc1`, for which the activation was 3.94% (inactive).
With `COC1=CC(=O)O[C@@H](/C=C/c2ccccc2)C1`, the activation is -0.876% (inactive).
The value for `O=[N+]([O-])C(Br)(CO)CO` was 2.54% (inactive); that for `O=C(NCNC(=O)NC1C(=O)NC(=O)N1CO)NC1C(=O)NC(=O)N1CO` (stereo not given) was 1.1% (inactive); that for `COCC(C)N(C(=O)CCl)c1c(C)csc1C` (stereo not given) was 0.208% (inactive).
For `ClC=C(Cl)Cl`, the activation was -1.52% (inactive) and -2.36% (inactive).
Take `NNC(N)=O`: the activation is -1.54% (inactive).
`CCCCCl`: the activation is 1.93% (inactive).
For `CC(C)(C)c1cc(O)ccc1O`, the activation was 0.716% (inactive) and -1.49% (inactive) and 4.72% (inactive).
`O=[N+]([O-])c1ccc(F)c([N+](=O)[O-])c1`: the activation is -1.56% (inactive).
With `CCCSP(=O)(OCC)SCCC`, the activation is 2.76% (inactive).
